Rows were chosen to be rich in hits. Some 0.43% of all compounds tested hit in one or more screens of this group.
EPAC1 antagonist – antagonists of human EPAC1. EPAC1 GEF assay, Rap1b-BODIPY-GDP exchange fluorescence. Potency, µM (series often up to 115 µM), for the others: at the top dose activity change, negative = inhibition, most hits filed as inhibitors. hit rate 0.14% among 360,000. AID 720709;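 note: plate controls were vehicle for no effect and positive control for full effect; nearly all actives have a fitted effect of over 50% in size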
EPAC1 agonist – agonists of human EPAC1 | O95398 | EPAC1 agonist qHTS, biochemical assay; response scale: 100% = response to 6.5 mM cAMP | Potency, µM (top dose mostly 154 µM), inactives show top-dose activation, usual class: activators | hit rate 0.073% among 360,000 | AID 720707; note: nearly all actives have a fitted effect of over 60% in size
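Multi-concentration qHTS readout: loss of Rap1B-bound BODIPY-GDP fluorescence driven by 100 nM EPAC1 with excess GDP (50 uM), monitored kinetically at room temperature; agonist response expressed relative to 6.5 mM cAMP.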
Rango complex inh – inhibitors of Rango-importin beta complex formation; Potency, µM (titrated, usually from 92.2 µM), without a hit: at the highest dose inhibition of complex formation; AID 540263; Q14974; Rango CFP/YFP FRET sensor + importin beta, 45 min; hit rate 0.031% among 340,000; calls by dose curve;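 note: 0% = DMSO wells and 100% = buffer wells lacking importin beta; nearly all actives have a fitted effect of over 15% in size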
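FRET biosensor Rango (snurportin 1 IBB between N-terminal EYFP and C-terminal Cerulean), 50 nM in PBS/1 mM DTT/0.02% Tween-20/0.1% BSA, preincubated 5 min RT with compound; 0.125 microM importin beta added, 45 min RT, CFP/YFP FRET ratio read.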
EPAC2 ag – EPAC2 (human) agonism. EPAC2 activation, biochemical qHTS; response scale: 100% = 6.5 mM cAMP response. Potency, µM (doses to about 154 µM), for inactives: at the top dose activation, hits mostly activators. hit rate 0.079% among 360,000; note: nearly all actives have a fitted effect of over 50% in size
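Exchange assay: 100 nM EPAC2 with 250 nM Rap1B-BODIPY-GDP and 50 uM GDP. Fluorescence (ex 480/em 540 nm) read every 5 min for 30 min at room temperature. Data normalized to 6.5 mM cAMP as agonist control.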
EPAC2 antag – antagonists of human EPAC2. Q8WZA2. EPAC2 GEF exchange of Rap1B-BODIPY-GDP, fluorescence. Potency, µM (doses to about 114 µM), for the others: at the top dose activity, negative = inhibition, usual class: inhibitors. hit rate 0.18% among 360,000. AID 720708; note: % is set by controls: 0 for no effect and ±100 for the full control effect; nearly all actives have a fitted effect of over 45% in size
Rango release inh – inhibition of RanGTP-driven Rango-importin beta dissociation; AID 540253; Biochemical FRET Rango-importin beta, RanGTP-induced dissociation; Potency, µM (titrated, usually from 46.1 µM), for inactives: at the top dose activity change, negative = inhibition; hit rate 0.071% among 340,000; O95149+P62826; calls by dose curve; note: % of control where 0% means no effect; nearly all actives have a fitted effect of over 45% in size
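Rango FRET biosensor (snurportin-1 IBB flanked by N-terminal EYFP and C-terminal CFP10) at 0.1 uM, with 0.25 uM importin beta in PBS, 1mM DTT, 0.02% Tween-20, 0.1% BSA. 0.6 uM Ran, 2mM GTP and 0.2 uM RCC1 were then added for 45 min at room temperature. Inhibition read as loss of FRET rise.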
An asterisk follows results filed as active. Unless noted, calls come from the whole dose curve; as a rule, active = well fitted curve in the direction sought with a large enough effect; inconclusive = small, poorly fitted or top-dose-only effect, or another doubt; inactive = no such curve, though single readings can be large; an effect the other way counts as inactive or inconclusive. Potency is the fitted concentration of half-maximal effect.

`Cc1ccc([C@@H]2CC=C(C(=O)O)[C@H](c3ccc(C(C)(C)C)cc3)N2S(=O)(=O)c2ccc(C)cc2)cc1` gave EPAC1 antagonist 28µM*, EPAC1 agonist -24%, Rango complex inh -1%, EPAC2 ag -14%, EPAC2 antag inconclusive and Rango release inh 19%.
Screening Cn1cccc1/C=C1\CCC/C(=C\c2cccn2C)C1=O returned EPAC1 antagonist 19%, EPAC1 agonist 100µM*, Rango complex inh inconclusive, EPAC2 ag -21%, EPAC2 antag inconclusive and Rango release inh inconclusive.
CC(C)(C)NC(=O)NC(=O)CN1CCN(S(=O)(=O)c2ccccc2)CC1 was read as EPAC1 antagonist -5%, EPAC1 agonist 3%, Rango complex inh 1%, EPAC2 ag -4%, EPAC2 antag 4% and Rango release inh 6%.
O=C(NCc1ccc(Cl)c(Cl)c1)c1cc(C2CCCCN2C(=O)c2ccccc2)on1 (stereo not given) was read as EPAC1 antagonist -9%, EPAC1 agonist -15%, EPAC2 ag 15% and EPAC2 antag -9%.
Screening CCN(CC)c1ccc(/C=C(\C#N)C(=O)NCc2ccccc2)cc1 returned EPAC1 antagonist -2%, EPAC1 agonist 100µM*, Rango complex inh inconclusive, EPAC2 ag 8%, EPAC2 antag 28% and Rango release inh inconclusive.
CC(C)Oc1cc(F)ccc1-c1cc(C(=O)NCCc2ccncc2)[nH]n1 was read as EPAC1 antagonist -15%, EPAC1 agonist -17%, EPAC2 ag 5% and EPAC2 antag 9%.
O=C(NC(c1ccc(F)cc1)c1ccc2ccccc2n1)C1CCN(Cc2cccc(C(F)(F)F)c2)CC1 (stereo not given) was read as EPAC1 antagonist -18%, EPAC1 agonist -14%, EPAC2 ag 8% and EPAC2 antag -3%.
CCc1nc2ccc(C(=O)NCc3ccc4c(c3)OCO4)cn2c1N(C)Cc1ccc(OC)cc1 was read as EPAC1 antagonist -15%, EPAC1 agonist -7%, EPAC2 ag 24% and EPAC2 antag 12%.
Cc1ccc(C(O)c2ncc(-c3ccc(F)cc3)[nH]2)cc1F (stereo not given) was read as EPAC1 antagonist -2%, EPAC1 agonist -5%, EPAC2 ag 7% and EPAC2 antag -10%.
Screening Cc1ccc(S(=O)(=O)N2[C@@H](c3ccc(C(C)(C)C)cc3)C(C(=O)O)=CC[C@H]2c2ccc(C(C)C)cc2)cc1 returned EPAC1 antagonist 32µM*, EPAC1 agonist -48%, Rango complex inh 1%, EPAC2 ag -23%, EPAC2 antag 40µM* and Rango release inh -1%.
`COC(=O)c1sc(N2C(=O)C(=O)/C(=C(/O)c3ccccc3)C2c2ccco2)nc1C` (stereo not given) gave EPAC1 antagonist -3%, EPAC1 agonist -4%, Rango complex inh inconclusive, EPAC2 ag -4%, EPAC2 antag 2% and Rango release inh -3%.
For CCc1ccccc1CC1CN(Cc2ccccc2)Cc2ccccc2N1c1ccc(OC)cc1 (stereo not given) the results were EPAC1 antagonist 0%, EPAC1 agonist 10%, EPAC2 ag 4% and EPAC2 antag 4%.
For Cc1ccccc1CN1C(=O)CSCC1(C)C(=O)NC(C)C (stereo not given) the results were EPAC1 antagonist -12%, EPAC1 agonist 7%, EPAC2 ag 7% and EPAC2 antag -3%.
`CC1CCCCC1NC(=O)COC(=O)c1c2c(nc3ccccc13)/C(=C\c1ccco1)CC2` (stereo not given) gave EPAC1 antagonist 35µM*, EPAC1 agonist -27%, Rango complex inh inconclusive, EPAC2 ag -16%, EPAC2 antag -2% and Rango release inh 2.3µM*.

High-throughput results: PubChem, National Center for Advancing Translational Sciences (NCATS)
